Values joined by “and” are separate entries in the source; they are usually repeats but may differ in a detail not shown here. Identical values can stand only once. A number with no mark means an inactive call. Inconclusive results are not listed. Active and inactive are the calls of the source. The call rests on the fitted dose curve; in most records, active means well fitted curve in the direction sought with a large enough effect in the repeat runs; inconclusive means weak or mixed curves; inactive means no such curve, though single readings can be large; an effect the other way counts as inactive or inconclusive.

Assay [1] can be described thus: qHTS RealTime-Glo MT Cell Viability Assay in HepG2 cells - 40 hour (AID 1224870). Further: nearly all actives have a fitted effect of over 50% in size. The gist of the method:
(§1)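 HepG2 cells mixed with RealTime-Glo MT reagents (NanoLuc plus cell-permeant prosubstrate) were seeded at 600 cells/well, incubated 5 h at 37 C/5% CO2, then pinned with compounds in DMSO; nonlytic luminescence tracked viability during 40 h treatment.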
Background: Quantitative high-throughput screening tests each substance at several concentrations.

Assay [2] in a line: A CellTox Green Cytotoxicity Assay to monitor cytotoxicity in HEK293 cells - 40 hour (AID 1224871). Further: nearly all actives have a fitted effect of over 45% in size. In outline:
(§2)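 Tox21 screen in HEK293: membrane-impermeant cyanine dye fluoresces on binding dead-cell DNA; compound pinned 5 h post-seeding, plates held at 37 C, signal read repeatedly through 40 h.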

Assay [3] can be described thus: A CellTox Green Cytotoxicity Assay to monitor cytotoxicity in HEK293 cells - 24 hour (AID 1224875). Further: series mostly up to about 77 µM; nearly all actives have a fitted effect of over 45% in size. In outline: as §2
A short description of assay [4]: qHTS RealTime-Glo MT Cell Viability Assay in HepG2 cells - 32 hour (AID 1224877). Further: nearly all actives have a fitted effect of over 55% in size. The gist of the method:
(§3)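 Compound treatment began 5 h after plating HepG2 cells (600/well) with NanoLuc luciferase and prosubstrate. Plates stayed at 37 C for 40 h; luminescence was captured at six time points, 0 h through 40 h.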

A short description of assay [5]: A CellTox Green Cytotoxicity Assay to monitor cytotoxicity in HepG2 cells - 24 hour (AID 1224878). Further: nearly all actives have a fitted effect of over 45% in size. The gist of the method:
(§4)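 Measurements at 0, 8, 16, 24, 32 and 40 h of treatment captured CellTox Green fluorescence in HepG2 cells that had been co-plated with reagent and preincubated 5 h at 37 C/5% CO2.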

A short description of assay [6]: A CellTox Green Cytotoxicity Assay to monitor cytotoxicity in HepG2 cells - 40 hour (AID 1224879). Further: nearly all actives have a fitted effect of over 40% in size. In outline: as §4
The nature of assay [7]: qHTS RealTime-Glo MT Cell Viability Assay in HEK293 cells - 0 hour (AID 1224880). Further: top concentration of the series differs between compounds; nearly all actives have a fitted effect of over 45% in size. The gist of the method:
(§5)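 HEK293 + NanoLuc + prosubstrate, 600 cells/well; 5 h, 37 C/5% CO2; compound 23 nL in DMSO by pintool; 37 C; luminescence read at 0, 8, 16, 24, 32 and 40 h time points.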

Assay [8] is described as follows: A CellTox Green Cytotoxicity Assay to monitor cytotoxicity in HEK293 cells - 32 hour (AID 1224881). Further: nearly all actives have a fitted effect of over 40% in size. In outline: as §2
The nature of assay [9]: A CellTox Green Cytotoxicity Assay to monitor cytotoxicity in HepG2 cells - 32 hour (AID 1224883). Further: nearly all actives have a fitted effect of over 50% in size. In outline:
as §4

A short description of assay [10]: A CellTox Green Cytotoxicity Assay to monitor cytotoxicity in HEK293 cells - 8 hour (AID 1224884). Further: nearly all actives have a fitted effect of over 35% in size. In outline:
as §2

Assay [11] is described as follows: qHTS RealTime-Glo MT Cell Viability Assay in HepG2 cells - 16 hour (AID 1224885). Further: nearly all actives have a fitted effect of over 50% in size. In outline: as §3
The nature of assay [12]: qHTS RealTime-Glo MT Cell Viability Assay in HEK293 cells - 24 hour (AID 1224886). Further: nearly all actives have a fitted effect of over 50% in size. Further: potency means the concentration at half of the fitted maximal effect. The gist of the method: (§6)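 Quantitative high-throughput screen of the Tox21 10K library in HEK293: cells and RealTime-Glo reagents plated together, compound added at 5 h, luminescence monitored through 40 h at 37 C.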
The nature of assay [13]: A CellTox Green Cytotoxicity Assay to monitor cytotoxicity in HEK293 cells - 16 hour (AID 1224888). Further: nearly all actives have a fitted effect of over 35% in size. In outline:
as §2

Assay [14] can be described thus: qHTS RealTime-Glo MT Cell Viability Assay in HepG2 cells - 0 hour (AID 1224889). Further: nearly all actives have a fitted effect of over 50% in size. In outline: as §3
A short description of assay [15]: qHTS RealTime-Glo MT Cell Viability Assay in HepG2 cells - 8 hour (AID 1224873). Further: nearly all actives have a fitted effect of over 55% in size. In outline:
as §1

A short description of assay [16]: A CellTox Green Cytotoxicity Assay to monitor cytotoxicity in HepG2 cells - 16 hour (AID 1224876). Further: nearly all actives have a fitted effect of over 45% in size. The gist of the method: as §4
A short description of assay [17]: qHTS RealTime-Glo MT Cell Viability Assay in HEK293 cells - 16 hour (AID 1224872). In outline: as §6
The nature of assay [18]: qHTS RealTime-Glo MT Cell Viability Assay in HEK293 cells - 40 hour (AID 1224874). Further: nearly all actives have a fitted effect of over 50% in size. As to conditions: RealTime-Glo luminescence; max response: stronger effect = lower value. The gist of the method:
as §5

Assay [19] in a line: A CellTox Green Cytotoxicity Assay to monitor cytotoxicity in HepG2 cells - 0 hour (AID 1224882). Further: nearly all actives have a fitted effect of over 35% in size. The gist of the method:
as §4

Assay [20] can be described thus: qHTS RealTime-Glo MT Cell Viability Assay in HEK293 cells - 8 hour (AID 1224887). In outline:
as §5
On the % scale 0 is the no-effect control and ±100 the full control effect.

For the compound `Cc1ccc2c(c1N)C(=O)c1ccccc1C2=O`, the Potency entry in [1], in assay [2], in assay [3], in assay [4], in assay [5] and in assay [6] was “inactive” each time. In addition, the Potency result in [7], in [8], in [9], in assay [10], in assay [11] and in assay [13] was “inactive” in each case. Besides, the Potency result in assay [14] was “inactive”. The Potency in [12] was 9.67 µM (active) and 7.76 µM (active).

As to `CCOc1cc(Oc2ccc(C(F)(F)F)cc2Cl)ccc1[N+](=O)[O-]`, the Potency entry in assay [1], in [2], in [15], in [3], in [16] and in [4] was “inactive” each time. The Potency entry in assay [5], in [6], in [7], in assay [8], in [9] and in assay [10] was “inactive” throughout. Also, the Potency entry in assay [11], in assay [13] and in assay [14] was “inactive” throughout.

As to `CC(O)CCO` (stereo not given), the Potency result in assay [1], in assay [17], in assay [15], in [3], in [16] and in assay [4] was “inactive” throughout. The Potency result in assay [5], in assay [6], in assay [7], in assay [8], in [19] and in [9] was “inactive” in each case. For the same compound, the Potency entry in [10], in [11], in [12], in [20], in assay [13] and in assay [14] was “inactive” in each case. Besides, the max response in [18] is -0.607% and 26.7%.

As to `Nc1cccnc1`, the Potency entry in assay [1], in assay [17], in assay [15], in [3], in assay [16] and in assay [4] was “inactive” each time. Also, the Potency entry in [5], in assay [6], in [7], in [8], in [19] and in assay [9] was “inactive” throughout. In addition, the Potency entry in [10], in assay [11], in assay [12], in [20], in [13] and in assay [14] was “inactive” throughout. The max response in assay [18] is 2.11% and -8.29%.

In the case of `COC(=O)c1sccc1S(=O)(=O)NC(=O)Nc1nc(C)nc(OC)n1`, the Potency result in assay [1], in assay [2], in assay [15], in assay [3], in assay [16] and in assay [4] was “inactive” throughout. Moreover, the Potency entry in [5], in assay [6], in assay [7], in assay [8], in assay [19] and in assay [9] was “inactive” throughout. For the same compound, the Potency entry in assay [10], in [11], in assay [12], in [13] and in assay [14] was “inactive” in each case. In [18], the max response is 4% and 6.48%.

As for `Cc1ccc(N)c(N)c1`, the Potency result in [1], in [2], in assay [15], in assay [3], in [16] and in [4] was “inactive” throughout. For the same compound, the Potency entry in assay [5], in [6], in [7], in assay [8], in [19] and in [9] was “inactive” throughout. Moreover, the Potency result in assay [10], in assay [11], in [20], in assay [13] and in assay [14] was “inactive” in each case.

Consider `O=C(O)CC[N+](=O)[O-]`, for which the Potency result in assay [1], in assay [2], in assay [15], in [3], in [4] and in assay [5] was “inactive” in each case. Besides, the Potency result in assay [6], in [7], in assay [8], in assay [9], in [10] and in assay [11] was “inactive” in each case. The Potency entry in assay [12], in assay [20], in [13] and in assay [14] was “inactive” each time. In addition, the max response in [18] is 0.345% and -3.12%.

Take `S=C1NCCN1`: the Potency entry in [1], in [17], in assay [15], in assay [3], in assay [16] and in [4] was “inactive” each time. Besides, the Potency result in assay [5], in assay [6], in assay [7], in assay [8], in assay [19] and in assay [9] was “inactive” each time. The Potency result in assay [10], in assay [11], in assay [12], in [20], in assay [13] and in [14] was “inactive” each time. Moreover, in assay [18], the max response is 5.45% and 5.82%.

On to `COP(=S)(OC)Oc1cc(Cl)c(Cl)cc1Cl`, for which the Potency entry in [1], in [2], in assay [15], in [3], in assay [16] and in assay [4] was “inactive” each time. The Potency result in assay [5], in [6], in assay [7], in assay [8], in assay [19] and in assay [9] was “inactive” throughout. Moreover, the Potency entry in [10], in assay [11], in assay [12], in assay [20], in assay [13] and in [14] was “inactive” in each case. Further, in assay [18], the max response was -10.5% and -1.54%.

`CCCCN(CCCC)N=O`: the Potency entry in assay [1], in assay [2], in [15], in [3], in assay [16] and in [4] was “inactive” in each case. The Potency result in assay [5], in [6], in assay [7], in assay [8], in assay [19] and in assay [9] was “inactive” each time. The Potency entry in assay [10], in assay [11], in assay [12], in assay [13] and in [14] was “inactive” throughout. In [18], the max response was -0.0622% and 14.1%.

With `CCN(CC)C(=O)SCc1ccc(Cl)cc1`, the Potency entry in [1], in [2], in [15], in assay [3], in assay [16] and in [4] was “inactive” in each case. Also, the Potency entry in assay [5], in assay [6], in assay [7], in [8], in [19] and in assay [9] was “inactive” in each case. Moreover, the Potency entry in [10], in [11], in assay [12], in [13] and in assay [14] was “inactive” throughout. Also, the max response in assay [18] was -8.77% and 0.16%.

Turning to `Cc1ccccc1[N+](=O)[O-]`, the Potency entry in assay [1], in assay [2], in [15], in assay [3], in [16] and in [4] was “inactive” each time. Moreover, the Potency entry in [5], in [6], in assay [7], in [8], in assay [19] and in [9] was “inactive” each time. Moreover, the Potency result in assay [10], in assay [11], in assay [12], in [20], in [13] and in [14] was “inactive” in each case. The max response in [18] was 1.02% and 16.9%.

In the case of `Clc1nc(Cl)nc(Cl)n1`, the Potency result in assay [1], in assay [2], in assay [15], in [3], in [4] and in assay [5] was “inactive” throughout. Also, the Potency result in [6], in [7], in [8], in assay [19], in [9] and in [10] was “inactive” each time. For the same compound, the Potency result in assay [11], in assay [12], in assay [13] and in assay [14] was “inactive” each time.

For `O=C(NC(=O)c1c(F)cccc1F)Nc1ccc(Cl)cc1`, the Potency result in assay [1], in [2], in assay [15], in assay [3], in assay [4] and in assay [5] was “inactive” throughout. Also, the Potency result in assay [6], in [7], in assay [8], in assay [19], in assay [9] and in [10] was “inactive” throughout. Moreover, the Potency entry in assay [11], in assay [13] and in assay [14] was “inactive” in each case.

For `CC(C)c1ccc(CO)cc1`, the Potency entry in [1], in assay [2], in assay [15], in [3], in assay [16] and in [4] was “inactive” each time. The Potency result in assay [5], in [6], in assay [7], in [8], in assay [9] and in assay [10] was “inactive” throughout. The Potency entry in assay [11], in [12], in [20], in assay [13] and in assay [14] was “inactive” throughout.

The values are drawn from PubChem BioAssay (Tox21).
